Hit rate of the full screen: of about 300,000 compounds, about 2,500 (0.83%) were called active. Cut-off read from the data, not from the text of the source: active = inhibition above about 60%; inconclusive = no clear call, values can overlap the other calls; inactive = below that. This excerpt belongs to a sample that is enriched for actives.
Assay: 5' untranslated region of α-synuclein, MLPCN primary screen (AID 1813);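 note: H4 neuroglioblastoma cells stably carrying SNCA 5'UTR luciferase fusion; 0% = DMSO wells and 100% = positive control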
Details: alpha-synuclein 5'UTR reporter, inhibitor activity; stronger effect = higher value; tested at 7.5 µM

| Structure (SMILES) | inhibition |
| --- | --- |
| COc1cccc(/C=C2\C=C(c3ccc(C)cc3)OC2=O)c1OC(C)=O | -65.8% (inactive) |
| COc1ccc(CC(=O)N/N=C(\C)c2ccccn2)cc1 | 77.7% (active) |
| COc1ccc(/C=C/C(=O)Nc2ccc(C34CC5CC(CC(O)(C5)C3)C4)cc2)cc1OC | 76.5% (active) |
| Cc1cn(C2C=CC(CO)O2)c(=O)[nH]c1=O (configuration not stated) | -0.0254% (inactive) |
| CCOC(=O)c1c(C)[nH]c2c1-c1ccccc1C(=O)C2=O | 99.5% (active) |
| COC(=O)Cc1csc(/N=C/c2c(O)n(-c3cccc(C(F)(F)F)c3)c(=O)c3ccccc23)n1 | 81.8% (active) |
| NS(=O)(=O)c1ccc(NC2=CC(c3ccc(F)cc3)N(c3ccc(S(N)(=O)=O)cc3)C2=O)cc1 (configuration not stated) | 15.1% (inactive) |
| O=C(CN1CCN(c2ncccn2)CC1)Nc1ccccc1C(F)(F)F | -6.88% (inactive) |
| O=C(C1CC1)N1N=C(c2ccc(Br)cc2)CC1(O)C(F)(F)F (configuration not stated) | -12.3% (inactive) |
| COC(=O)Cc1csc(Nc2c(C)n(C)n(-c3ccccc3)c2=O)n1 | 14.1% (inactive) |
| Cc1n[nH]c(=O)c2c(NC(=O)CSc3ccccc3F)oc(C)c12 | -9.19% (inactive) |
| COc1cc2c(cc1OC)/C(=C/C(=O)c1ccc(NC(C)=O)cc1)NCC2 | 22.9% (inactive) |
| O=C(CCCO)N/N=C/c1cc(Br)ccc1O | -18.4% (inactive) |
| CC(=NCc1ccco1)c1c(C(F)(F)F)[nH]n(-c2nc3ccccc3s2)c1=O | -117% (inactive) |
| O=S(=O)(NCc1ccc(Cl)cc1Cl)c1cccs1 | -22.7% (inactive) |
| Cc1nc2ccccc2nc(=O)c1NNc1ccc([N+](=O)[O-])cc1 | -109% (inactive) |
| CCN(CC)CCN(C(=O)c1ccc(S(=O)(=O)N2CCOCC2)cc1)c1nc2cc3c(cc2s1)OCCO3 | -15.5% (inactive) |
| Cc1cccn2c(=O)c3cc(C(=O)NCCN4CCOCC4)c(=N)n(Cc4cccnc4)c3nc12 | 97% (active) |
| C/C(=N\NC(=O)Cc1ccc(Br)cc1)c1cccnc1 | 30.5% (inactive) |
| COC(=O)C(C)n1cnc2c(nnn2-c2cccc(Cl)c2)c1=O (configuration not stated) | -6.77% (inactive) |
| Brc1ccc2c(c1)[C@H]1OCC[C@H]1[C@@H](c1cccs1)N2 | 72.2% (active) |
| COc1ccc(S(=O)(=O)N2CCC(C(=O)NCCC(=O)NCc3cccc(OC)c3)CC2)cc1 | 11.4% (inactive) |
| CC(C)C(=O)N1CCN(c2nc(-c3ccccc3)c3c(c2C#N)CC(C)(C)OC3)CC1 | -10.5% (inactive) |

| Structure (SMILES) | inhibition |
| --- | --- |
| Cc1ccc(CC(=O)N(C)CC(=O)N(CC(C)C)c2c(N)n(CC(C)C)c(=O)[nH]c2=O)cc1C | 15% (inactive) |
| CCCOc1ccccc1C1CC(=O)Nc2cc3c(cc21)OCO3 (configuration not stated) | 111% (active) |
| CN(C)CCCN(C(=O)c1ccc(S(=O)(=O)N2CCCc3ccccc32)cc1)c1nc2ccc(F)cc2s1 | 74.2% (active) |
| COc1ccc(C/C(C)=N/NC(=O)c2ccncc2)cc1 | 6.51% (inactive) |
| CCN(CC)S(=O)(=O)c1ccc(-c2cn3ccc(C)cc3n2)cc1 | -169% (inactive) |
| CCOC(=O)C(C)Oc1cccc2c(=O)n(CC(=O)NCCc3ccc(OC)c(OC)c3)ccc12 (configuration not stated) | 12.9% (inactive) |
| CCn1nc(C)c(NC(=O)/C=C/c2ccc(OC)c(COc3ccc(Br)cc3)c2)c1C | 61.8% (active) |
| O=C(Cc1ccccc1)N1N=C(c2ccncc2)CC1(O)C(F)(F)F (configuration not stated) | 18.6% (inactive) |
| Nc1nonc1-n1nnc(C(=O)N/N=C/c2ccccc2O)c1CN1CCCC1 | 14.3% (inactive) |
| COc1ccc2[nH]c3nc(SCC(=O)NC4CC4)nnc3c2c1 | -39.5% (inactive) |
| CC12CCC(C(=O)N(NC(=O)c3ccccc3O)C1=O)C2(C)C (configuration not stated) | 67.6% (active) |
| COc1ccc(CCn2c(=N)c(C(=O)NCC3CCCO3)cc3c(=O)n4cccc(C)c4nc32)cc1OC (configuration not stated) | -9.36% (inactive) |
| C[C@H](NC(=O)c1nc[nH]c1C(=O)NCC(=O)OC(C)(C)C)c1ccccc1 | 24.4% (inactive) |
| COc1ccc(Cl)cc1-n1c(=S)sc2c(=O)n(-c3ccc(F)cc3)c(SCC(=O)O)nc21 | 14.1% (inactive) |
| Cc1cc(NC(=O)CN2CCCC(C)C2)n(-c2nc3ccccc3s2)n1 (configuration not stated) | 27.7% (inactive) |
| COCc1cc(=O)[nH]c(SC)n1 | -10.1% (inactive) |
| CCCCN(C)CCC(=O)Nc1ccc(Cl)cc1 | -18.3% (inactive) |
| COc1ccc(-c2nn(C)c(=O)c3ccccc23)cc1CNC(=O)C1CCCCC1 | -1.05% (inactive) |
| Cc1ccc(NC(=O)CCC(=O)c2ccc(Br)cc2)cc1 | 1.65% (inactive) |
| CCCc1cc(=O)[nH]c(SCC(=O)c2c(N)n(CC(C)C)c(=O)n(C)c2=O)n1 | 88.3% (active) |
| CCCCCN(C(=O)NC(=O)Nc1ccccc1C)S(C)(=O)=O | -36.2% (inactive) |
| O=c1c([N+](=O)[O-])cc(C(F)(F)F)cn1Cc1cccc(Cl)c1 | 17.2% (inactive) |
| CCCC1=Nc2cc(C(=O)NCc3ccco3)ccc2Sc2ccccc21 | 87.6% (active) |

| Structure (SMILES) | inhibition |
| --- | --- |
| CCc1nc2ccccc2c(C(=O)OC2CCCCC2=O)c1C (configuration not stated) | 8.85% (inactive) |
| CC1CC(C)CN(C(=O)C2CC(=O)N(c3ccc(F)cc3)C2)C1 (configuration not stated) | 10.4% (inactive) |
| COc1ccccc1C1C2=C(COC2=O)Nc2cc3c(cc21)OCO3 (configuration not stated) | 98.1% (active) |
| Cc1noc(C)c1/C=N/Nc1ccc2ccccc2n1 | -146% (inactive) |
| CC[C@]1(O)CC2CN(CCc3c([nH]c4ccccc34)[C@@](C(=O)OC)(c3cc4c(cc3OC)N(C=O)[C@H]3[C@@](O)(C(=O)OC)[C@H](OC(C)=O)[C@]5(CC)C=CCN6CC[C@]43[C@@H]65)C2)C1 (some centres not stated) | 102% (active) |
| CCn1c(=O)c(C(=O)NCc2ccc3c(c2)OCO3)c(O)c2ccccc21 | 11.8% (inactive) |
| Cc1ccc(-c2cc(=O)c3ccc(F)cc3[nH]2)cc1 | -68.9% (inactive) |
| COc1ccc(-c2nc(-c3ccccc3)no2)c(OC)c1 | 68.9% (active) |
| CC1CCCCN1S(=O)(=O)c1ccc(C(=O)Nc2nnc(-c3cccs3)o2)cc1 (configuration not stated) | 89.9% (active) |
| COCCN1C(=O)C(=O)/C(=C(/O)c2ccc(S(=O)(=O)N3CCOCC3)cc2)C1c1ccc(OC)c(OC)c1 (configuration not stated) | 0.0342% (inactive) |
| C/C(=N\NC(=O)Cc1ccc(Cl)cc1)c1ccccn1 | 85.6% (active) |
| Cc1ccc(-c2cc(=O)c3ccc(Cl)cc3[nH]2)cc1 | -19.2% (inactive) |
| COc1ccc(Nc2ccc([N+](=O)[O-])cn2)cn1 | 8.18% (inactive) |
| CN(CC(=O)NCc1cccnc1)S(=O)(=O)c1cc(Cl)ccc1Cl | 5.11% (inactive) |
| O=[N+]([O-])/C=C/c1ccc2c(ccn2Cc2ccccc2)c1 | 84.5% (active) |
| CN1c2ccc(C=O)c3c(C=O)ccc(c23)N(C)C1(C)C | 67% (active) |
| CCOC(=O)N1CCN(C(=O)c2ccccc2SCC(=O)NCC2CCCCC2)CC1 | -17.7% (inactive) |
| COc1ccc(CN2[C@@H](CC(=O)O)c3cc(F)ccc3S2(=O)=O)cc1 | -3.17% (inactive) |
| CCOc1ccc(NC(=O)c2ccc(NC(=O)COC(=O)c3ccc(NC(=O)CC#N)cc3)cc2)cc1 | -88.1% (inactive) |
| O=C1CCCC2=C1C(c1cccs1)n1nc(SCc3ccccc3)nc1N2 (configuration not stated) | 37.2% (inactive) |
| OCCN1CCN(C(=S)c2ccc(-c3ccccc3)cc2)CC1 | 88% (active) |
| COc1ccc(Br)c2c1C(=O)CC2 | 8.26% (inactive) |
| NC(=O)CCC(NS(=O)(=O)c1ccc(Cl)cc1)C(=O)NCc1ccccc1Cl (configuration not stated) | -12.6% (inactive) |

| Structure (SMILES) | inhibition |
| --- | --- |
| Oc1ccc(N=Nc2nccs2)c(O)c1 | 24.3% (inactive) |
| Cc1ccc2nc(SC(C)C(=O)NCc3ccco3)[nH]c2c1 (configuration not stated) | 30% (inactive) |
| CC1(c2ccc(Cl)cc2)NC(=O)N(CC(=O)c2ccc3c(c2)OCO3)C1=O (configuration not stated) | -7.93% (inactive) |
| Cc1ccc(C)c(S(=O)(=O)Nc2cc(C)on2)c1 | -13.8% (inactive) |
| O=S(=O)(c1ccc(-c2ccccc2)cc1)N1CCCC1 | 1.66% (inactive) |
| Cc1ccc(C(NC(=O)N2CCCC2)C(Cl)(Cl)Cl)cc1F (configuration not stated) | 25.2% (inactive) |
| COCCCn1c(SCC(=O)NC2CCCC2)nnc1-c1ccccc1 | 4.11% (inactive) |
| C=CCn1c(CCNC(=O)c2ccccc2F)nnc1SCC(=O)Nc1ccc(OC)cc1 | -21.5% (inactive) |
| Cc1nn(CC(=O)Nc2nc3ccccc3s2)c(C)c1[N+](=O)[O-] | 5.8% (inactive) |
| CCOc1cc(N2CCOCC2)c(OCC)cc1NC(=O)COc1cccc2cccnc12 | 88.8% (active) |
| CN(NC(=O)c1ccccc1)c1nc2ccccc2nc1C(F)(F)F | -26.7% (inactive) |
| CSc1cc(C)n(-c2ccccc2C)c(=S)c1C(C)=O | -18% (inactive) |
| COc1ccc(-c2cn(-c3ccc(OC)cc3)c(=S)[nH]2)cc1 | -129% (inactive) |
| CC(C)(C)C(=O)Nc1ccc(-c2cn3cccnc3n2)cc1 | -130% (inactive) |
| COC(=O)C1=C(C)NC(=O)CC1c1ccccc1OC (configuration not stated) | 2.02% (inactive) |
| CCOC(=O)C1C(=O)NCC1c1ccccc1 (configuration not stated) | -12.2% (inactive) |
| CC(C)(C)NC(=O)NC(=O)CN1CCC(Cc2ccccc2)CC1 | 17.3% (inactive) |
| Cc1nc2cccnc2nc1C | -3.08% (inactive) |
| Cc1c(C(=O)N2CCCc3ccccc32)sc2nc(-c3ccccc3)cn12 | -83.5% (inactive) |
| O=C(CN1C(=O)C2C3C=CC(C3)C2C1=O)NCCc1ccccc1Cl (configuration not stated) | -1.36% (inactive) |
| CN(C)CCCN(C(=O)c1ccc(S(=O)(=O)N2CCCCCC2)cc1)c1nc2ccc(Br)cc2s1 | 75.3% (active) |
| CCC1(CC)C(=O)C2=C3C1[C@H](C(=O)OC)C=C(C(=O)OC)C[C@H]3[C@H]1C(=O)N(Cc3ccccc3)C(=O)[C@H]1[C@H]2C (some centres not stated) | 6.19% (inactive) |
| CCCCCc1ccc(-c2cn(Cc3ccc4ccccc4c3)nn2)cc1 | -16.4% (inactive) |

Source: PubChem BioAssay AID1813 (Broad Institute, 2009)
